Laboratory results published in PubChem BioAssay.
The source made the active and inactive calls.

How the values were obtained:
Albumin (Bos taurus) = Albumin (Bos taurus) (UniProt P02769); test: compounds binding labelled BSA control protein – biochemical, small-molecule microarray, Alexa647 label, 635/667 nm fluorescence, artefact control for SMM control protein annotation, profiling panel (AID 1118); conditions: BSA-A647 binding, fluorescence 635 nm, higher = more signal;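 also: score merges 667 nm emission intensity and signal-to-noise per printed compound spot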
Sequence of Albumin (Bos taurus) (P02769 whole entry, looked up): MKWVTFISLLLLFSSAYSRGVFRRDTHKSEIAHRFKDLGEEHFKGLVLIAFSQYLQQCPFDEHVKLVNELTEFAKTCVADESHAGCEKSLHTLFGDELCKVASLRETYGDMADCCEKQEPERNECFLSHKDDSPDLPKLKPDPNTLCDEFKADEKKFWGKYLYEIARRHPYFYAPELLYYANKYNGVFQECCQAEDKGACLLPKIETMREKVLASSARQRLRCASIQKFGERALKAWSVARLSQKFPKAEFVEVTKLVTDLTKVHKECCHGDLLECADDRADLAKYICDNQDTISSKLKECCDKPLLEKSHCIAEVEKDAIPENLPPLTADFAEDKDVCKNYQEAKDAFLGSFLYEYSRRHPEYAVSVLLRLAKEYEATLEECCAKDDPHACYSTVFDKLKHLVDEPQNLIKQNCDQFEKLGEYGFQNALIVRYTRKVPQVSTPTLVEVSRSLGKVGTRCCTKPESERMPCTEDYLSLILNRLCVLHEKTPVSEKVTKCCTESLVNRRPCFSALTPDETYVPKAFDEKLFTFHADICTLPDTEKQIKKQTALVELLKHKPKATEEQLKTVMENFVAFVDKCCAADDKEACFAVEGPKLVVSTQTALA

[1] = probe aXIP binding to arrayed compounds – biochemical, NeuroSMM set, 635/667 nm fluorescence, primary screen (AID 1119); conditions: small-molecule microarray, higher = more signal, called active from +8 up or from −8 down;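 also: probe is the protein aXip251-270 applied at 1 µg/mL to compound-printed slides; binding of probe to printed compounds measured as 667 nm fluorescence plus signal to noise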
[2] = probe aNOTCH3 binding on compound microarray – biochemical, small-molecule microarray, 635/667 nm fluorescence, primary screen (AID 1120); conditions: higher = more signal;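 also: probe is a biotin-tagged antibody raised against NOTCH3 rather than NOTCH3 protein; score merges spot fluorescence near 667 nm with spot signal to noise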
[3] = probe aNOTCH2 binding on compound microarray – biochemical, small-molecule microarray, 635/667 nm fluorescence, primary screen (AID 1121); conditions: higher = more signal;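 also: score merges feature fluorescence read at 667 nm with its signal to noise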
[4] = biological target: Carbonic anhydrase 2 (Homo sapiens) (UniProt P00918); test: compounds binding carbonic anhydrase 2 – biochemical, small-molecule microarray, Alexa647-labelled CAII, profiling panel (AID 1122); conditions: CAII-A647 binding fluorescence, higher = more signal
[5] = COS7 lysate on small-molecule microarray, probe aHis, 635 nm (AID 1123); conditions: COS7 cell lysate, fluorescence, higher = more signal;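 also: z-score combines 667nm fluorescence intensity with signal-to-noise per printed compound spot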
[6] = probe aLAP1 signal on lysate-treated microarray – cell lysate, small-molecule microarray, COS7 lysate, primary screen (AID 1124); conditions: probe aLAP1, fluorescence, higher = more signal;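 also: lysate comes from COS7 cells expressing LAP1 and is applied at 0.3 µg/mL; score merges spot fluorescence near 667 nm with signal-to-noise over triplicate slides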
Sam68 (KHDRBS1) = test: compounds binding KHDRBS1 protein – biochemical, small-molecule microarray, 635 nm fluorescence, primary screen (AID 1125); conditions: higher = more signal;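 also: score merges 667 nm channel intensity with signal to noise over triplicate slides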
[7] = system: Chordin-like protein 2 (CHRDL2); test: compounds binding chordin-like 2 – biochemical, small-molecule microarray, 635 nm fluorescence, primary screen (AID 1126); conditions: fluorescence 635 nm, higher = more signal;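 also: printed compound slides probed with Chrdl2 protein at 4 µg/mL for 1 h at 4 C; score merges 667 nm emission intensity with signal to noise over three replicate slides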
[8] = biological target: Concanavalin-A (Canavalia ensiformis) (UniProt P02866); test: compounds binding concanavalin A lectin – biochemical, small-molecule microarray, Alexa647 label, 635 nm, artefact control for SMM control protein annotation, primary screen (AID 1127); conditions: ConA-A647 binding fluorescence, higher = more signal;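 also: z combines 667 nm emission intensity with signal-to-noise across three replicate slides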
Sequence of Concanavalin-A (Canavalia ensiformis) (P02866 whole entry, looked up): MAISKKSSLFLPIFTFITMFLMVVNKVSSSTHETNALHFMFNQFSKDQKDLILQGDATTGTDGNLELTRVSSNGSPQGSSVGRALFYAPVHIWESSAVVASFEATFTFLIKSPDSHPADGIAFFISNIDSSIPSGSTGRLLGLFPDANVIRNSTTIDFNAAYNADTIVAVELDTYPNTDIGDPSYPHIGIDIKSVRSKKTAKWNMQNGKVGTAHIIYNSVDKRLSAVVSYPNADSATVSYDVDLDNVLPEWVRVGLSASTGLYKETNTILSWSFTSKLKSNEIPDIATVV

[9] = compounds binding Alexa647 anti-His antibody – biochemical, small-molecule microarray, 635 nm fluorescence, artefact control for SMM control protein annotation, primary screen (AID 1128); conditions: higher = more signal;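 also: score merges feature fluorescence with signal-to-noise for each printed compound spot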
[10] = system: Human papillomavirus type 1a E7 protein (residues 1-88); test: HPV1a E7 small-molecule binders, primary screen, biochemical, small-molecule microarray, residues 1-88, 635 nm (AID 1129); conditions: small-molecule microarray binding, fluorescence 635 nm; higher = more signal
[11] = biological target: Focal adhesion kinase 1 (Homo sapiens) (UniProt Q05397); test: PTK2 protein binding on printed compound slides – biochemical, small-molecule microarray, 635/667 nm fluorescence, BSA, DTT, primary screen (AID 1130); conditions: 635 nm fluorescence, higher = more signal;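 also: composite of spot emission at 667 nm and signal to noise over triplicate slides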
Sequence of Focal adhesion kinase 1 (Homo sapiens) (Q05397 whole entry, looked up): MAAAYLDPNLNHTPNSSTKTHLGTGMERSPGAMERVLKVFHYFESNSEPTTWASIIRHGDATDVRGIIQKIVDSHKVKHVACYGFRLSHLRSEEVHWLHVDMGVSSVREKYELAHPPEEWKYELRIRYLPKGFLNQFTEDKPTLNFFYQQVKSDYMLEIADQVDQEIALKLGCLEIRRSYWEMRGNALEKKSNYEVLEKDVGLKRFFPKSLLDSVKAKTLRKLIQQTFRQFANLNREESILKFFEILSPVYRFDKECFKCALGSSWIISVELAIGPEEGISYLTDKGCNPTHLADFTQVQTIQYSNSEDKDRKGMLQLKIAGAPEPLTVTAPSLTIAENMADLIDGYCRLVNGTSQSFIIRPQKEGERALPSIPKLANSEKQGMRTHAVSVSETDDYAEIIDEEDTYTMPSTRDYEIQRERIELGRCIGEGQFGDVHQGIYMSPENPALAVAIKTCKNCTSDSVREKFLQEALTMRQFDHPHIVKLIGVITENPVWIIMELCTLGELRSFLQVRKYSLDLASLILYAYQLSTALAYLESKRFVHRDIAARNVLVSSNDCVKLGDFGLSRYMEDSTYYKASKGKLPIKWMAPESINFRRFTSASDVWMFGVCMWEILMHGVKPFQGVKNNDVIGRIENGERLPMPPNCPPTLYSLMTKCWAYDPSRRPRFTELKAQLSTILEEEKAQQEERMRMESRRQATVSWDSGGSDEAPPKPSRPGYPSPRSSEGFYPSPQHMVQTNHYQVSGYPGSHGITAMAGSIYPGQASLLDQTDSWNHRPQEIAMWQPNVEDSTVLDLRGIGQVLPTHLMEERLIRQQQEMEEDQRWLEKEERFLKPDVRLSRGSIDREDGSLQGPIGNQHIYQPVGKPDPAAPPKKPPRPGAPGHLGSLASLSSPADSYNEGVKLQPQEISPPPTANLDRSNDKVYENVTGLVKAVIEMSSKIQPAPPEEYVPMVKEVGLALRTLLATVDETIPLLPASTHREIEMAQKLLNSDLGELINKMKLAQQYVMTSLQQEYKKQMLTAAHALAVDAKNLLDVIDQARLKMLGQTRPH

[12] = system: Fibrinogen (Alexa647-labelled); test: Alexa647-fibrinogen binding to printed small molecules – biochemical, small-molecule microarray, 635/667 nm fluorescence, artefact control for SMM control-protein annotation, profiling panel (AID 1131); conditions: fibrinogen-A647 binding fluorescence, higher = more signal;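 also: z-score merges 667 nm fluorescence with per-spot signal-to-noise over triplicate slides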
[13] = biological target: Follistatin (Homo sapiens) (UniProt P19883); test: FST protein binding to printed compounds – biochemical, small-molecule microarray, 635/667 nm fluorescence, primary screen (AID 1132); conditions: 635 nm fluorescence, higher = more signal
Sequence of Follistatin (Homo sapiens) (P19883 whole entry, looked up): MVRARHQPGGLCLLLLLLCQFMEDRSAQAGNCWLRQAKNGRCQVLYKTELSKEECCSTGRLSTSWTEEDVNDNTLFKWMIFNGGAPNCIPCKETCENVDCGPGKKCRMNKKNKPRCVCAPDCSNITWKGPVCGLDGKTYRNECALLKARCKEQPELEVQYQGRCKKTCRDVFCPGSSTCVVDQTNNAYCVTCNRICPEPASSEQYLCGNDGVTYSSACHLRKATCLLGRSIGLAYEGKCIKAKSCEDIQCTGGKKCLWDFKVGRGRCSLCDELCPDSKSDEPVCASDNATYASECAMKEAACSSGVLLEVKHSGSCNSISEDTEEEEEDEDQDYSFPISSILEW

[14] = biological target: Fibroblast growth factor 2 (Homo sapiens) (UniProt P09038); test: basic fibroblast growth factor binding to printed compounds – biochemical, small-molecule microarray, 635/667 nm fluorescence, primary screen (AID 1133); conditions: FGF2, fluorescence 635/667, higher = more signal
Sequence of Fibroblast growth factor 2 (Homo sapiens) (P09038 whole entry, looked up): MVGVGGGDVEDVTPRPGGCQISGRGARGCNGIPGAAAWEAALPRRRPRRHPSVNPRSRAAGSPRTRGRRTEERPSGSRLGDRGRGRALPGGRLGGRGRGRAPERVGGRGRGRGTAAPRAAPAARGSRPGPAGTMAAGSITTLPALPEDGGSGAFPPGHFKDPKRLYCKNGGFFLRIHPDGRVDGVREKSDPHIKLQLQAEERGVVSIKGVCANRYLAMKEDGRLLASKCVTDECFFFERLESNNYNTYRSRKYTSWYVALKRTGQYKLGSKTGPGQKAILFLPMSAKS

[15] = JC-1 mitochondrial potential readout, lung cancer cells – cell-based, A549, JC-1 fluorescence, basal, 24 h, 100 nL, profiling panel (AID 1138); conditions: higher = more signal;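 also: A549 lung adenocarcinoma cells under basal conditions with no added stimulus; test concentration not given here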
Lefty1 = Lefty1 protein binding to printed compounds – biochemical, small-molecule microarray, 635/667 nm fluorescence, primary screen (AID 1139); conditions: fluorescence 635/667, higher = more signal
[16] = system: wheat germ agglutinin (Triticum aestivum), Alexa647-labelled; test: Alexa647-WGA lectin binding to printed small molecules – biochemical, small-molecule microarray, 635/667 nm fluorescence, artefact control for SMM control-protein annotation, profiling panel (AID 1140); conditions: WGA-A647 binding, 635 nm fluorescence, higher = more signal;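 also: score merges 667 nm feature emission with signal to noise over triplicate slides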
[17] = biological target: Luciferin 4-monooxygenase (Photinus pyralis) (UniProt P08659); test: inhibition of purified Photinus pyralis luciferase – biochemical, luminescence, purified enzyme, 2006 set, primary screen (AID 1141); conditions: purified firefly luciferase, SteadyGlo luminescence, 30 min; higher = more signal, called active from +8 up or from −8 down;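 also: cell-free assay with purified firefly luciferase at 100 ng per well in PBS; test concentration not given here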
Sequence of Luciferin 4-monooxygenase (Photinus pyralis) (P08659 whole entry, looked up): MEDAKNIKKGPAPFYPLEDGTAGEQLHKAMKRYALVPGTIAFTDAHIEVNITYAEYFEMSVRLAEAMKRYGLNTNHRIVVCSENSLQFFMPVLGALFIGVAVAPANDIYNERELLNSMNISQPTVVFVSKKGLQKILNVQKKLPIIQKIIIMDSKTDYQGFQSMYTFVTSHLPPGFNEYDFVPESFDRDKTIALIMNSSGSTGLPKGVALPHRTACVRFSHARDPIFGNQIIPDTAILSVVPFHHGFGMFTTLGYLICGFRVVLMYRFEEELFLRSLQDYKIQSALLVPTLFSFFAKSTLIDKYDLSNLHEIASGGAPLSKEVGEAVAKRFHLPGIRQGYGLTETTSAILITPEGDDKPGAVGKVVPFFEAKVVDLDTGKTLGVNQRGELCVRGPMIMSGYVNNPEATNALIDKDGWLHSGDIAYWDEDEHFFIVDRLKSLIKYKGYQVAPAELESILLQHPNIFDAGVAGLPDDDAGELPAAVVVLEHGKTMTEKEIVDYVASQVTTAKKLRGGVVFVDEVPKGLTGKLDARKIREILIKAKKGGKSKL

SMILES | composite z-score (Albumin (Bos taurus)) | composite Z-score [1] | composite z-score [2] | composite z-score [3] | composite z-score [4] | composite z-score [5] | composite z-score [6] | composite z-score (Sam68 (KHDRBS1)) | composite z-score [7] | composite z-score [8] | composite z-score [9] | composite z-score [10] | composite z-score [11] | composite z-score [12] | composite z-score [13] | composite z-score [14] | z-score [15] | composite z-score (Lefty1) | composite z-score [16] | z-score [17]
CCCC[C@@H](O)C1=C(COC)C[C@H]2C(=O)N(C)C(=O)[C@H]2[C@H]1CO | 0.277 | 0.0275 (inactive) | -0.139 | -0.217 | 0.183 | -0.419 | 0.0048 | -0.0046 | 0.831 | 0.256 | 0.217 | -0.165 | -0.185 | 0.171 | 0.504 | 0.201 | -0.278 | 1.14 | -0.11 | 0.0646 (inactive)
COCCOC(=O)N1C(=O)[C@@]2(c3cc(C#CC4(O)CCCCCC4)ccc31)[C@H](c1ccc(O)cc1)N1[C@H](c3ccccc3)[C@H](c3ccccc3)OC(=O)[C@H]1[C@@H]2C(=O)N1CCN(c2ncccn2)CC1 | 0.521 | 0.883 (inactive) | 0.0562 | -0.12 | 0.437 | 1.29 | 0.46 | 1.29 | -0.163 | 1.12 | 0.388 | 1.17 | 0.839 | 0.576 | 1.06 | 1.32 | -0.976 | 0.497 | 0.417 | -0.47 (inactive)
[N-]=[N+]=Nc1ccccc1C[C@]1(C(=O)N2CCOCC2)COC(c2ccc(OCCCO)cc2)=N1 | 0.808 | 0.04 (inactive) | 0.373 | -0.118 | 0.763 | 2.21 | -0.181 | 1.29 | -0.646 | 0.99 | 0.964 | 1.24 | 0.144 | 1.04 | 0.39 | -0.313 | 0.9 | -0.0478 | 0.606 | -5.96 (inactive)
COC(=O)[C@@]1(Cc2ccc(OC)cc2)[C@H]2c3cc(C(=O)N(C)C)n(Cc4ccc(C)o4)c3C[C@H]2CN1C(=O)c1ccccc1 | 0.814 | 1.24 (inactive) | 0.517 | 0.204 | 0.806 | 2.99 | 0.463 | 0.933 | -0.905 | 0.842 | 0.787 | 1.26 | 0.877 | 0.984 | 0.262 | -0.48 | 1.26 | -0.0198 | 1.1 | -18.5 (active)
NCCCCCNC(=O)[C@@H]1C[C@@H]2C(=O)N[C@@H](CCCCN)C(=O)N2[C@@H]1c1ccc(O)cc1 | -0.321 | 0.562 (inactive) | 0.353 | -0.0162 | 0.635 | 2.38 | 0.103 | 1.3 | 1.38 | 1.15 | 1.98 | 1.23 | 0.294 | 0.782 | 1.42 | 1.74 | -0.862 | 1.57 | 1.14 | -0.364 (inactive)
COCCCNC(=O)[C@@]1(Sc2ccc(C)cc2)CC(=O)N(C2Cc3ccccc3C2)[C@@H]1c1ccc(CO)cc1 | 0.0753 | 1.23 (inactive) | -0.157 | -0.181 | 0.748 | 0.537 | 0.352 | 0.209 | -1.86 | 0.163 | 0.72 | 0.336 | -0.296 | -0.841 | -1.22 | -1.35 | -0.318 | -1.1 | -1.47 | 0.925 (inactive)
COC(=O)[C@@H]1N=C(c2ccc(OCCCO)cc2)O[C@@H]1c1ccccc1 | 0.258 | 0.536 (inactive) | -0.206 | -0.104 | 0.7 | 0.387 | -0.342 | -0.826 | -1.89 | -0.324 | 1.33 | -0.314 | -0.137 | -0.887 | -1.36 | -0.837 | 0.135 | -0.447 | -0.0306 | -13.4 (active)
COC(=O)[C@@]1(Cc2ccc(OC)cc2)[C@H]2c3cc(C(=O)N4CCCC4)n(CCc4c[nH]c5ccc(O)cc45)c3C[C@H]2CN1C(=O)c1ccccc1 | 0.863 | 0.714 (inactive) | 0.298 | 0.0409 | 0.774 | 2.05 | 0.441 | 1.34 | -0.135 | 0.992 | 0.256 | 1.23 | 0.594 | 0.948 | 1.16 | 0.0628 | 0.623 | 0.111 | 0.92 | -1.31 (inactive)
CC(C)C(O)C1C=CC2C(=O)N(c3ccccc3)C(=O)C2N1Nc1ccccc1 (stereo not given) | 0.938 | -0.221 (inactive) | 0.228 | -0.131 | 0.698 | 3.02 | 0.281 | 1.31 | -0.235 | 0.966 | 0.331 | 1.29 | 0.463 | 1.05 | 0.986 | -0.11 | 0.0126 | 0.63 | 1.14 | 0.172 (inactive)
CC(=O)N1CC2(CC2)CC1c1ccccc1 (stereo not given) | 0.336 | 0.204 (inactive) | 0.77 | 0.172 | 0.671 | 1.88 | 0.562 | 0.913 | 0.0586 | -0.0459 | 0.712 | 0.678 | 0.277 | 0.59 | -0.0582 | 1.6 | 0.033 | -0.46 | 0.251 | 2.49 (inactive)
C#Cc1cc2ccccc2oc1=O | 0.683 | 0.207 (inactive) | -0.437 | -0.126 | 0.637 | 0.688 | 0.216 | 0.343 | -2.62 | -0.486 | -0.314 | -0.451 | -0.393 | -1.03 | -2.22 | -1.39 | -1.14 | -1.58 | -1.12 | -2.39 (inactive)
CCCCCN1CC=CC23O[C@@H]4/C=C\CCCOC(=O)C4[C@H]2C(=O)N(C(C)CO)[C@@H]3C1=O (stereo not given in full) | 0.356 | 0.0199 (inactive) | -0.427 | -0.169 | 0.839 | 0.626 | -0.0467 | 0.0008 | -1.14 | -0.734 | 0.465 | -0.402 | -0.249 | 0.659 | -0.87 | -1.08 | 0.17 | -0.476 | 0.916 | -0.179 (inactive)
O=C1N(Cc2ccccc2)c2ccccc2C[C@]12N=C(c1ccc(OCCCO)cc1)O[C@@H]2c1ccccc1 | 0.185 | 0.109 (inactive) | 0.0203 | -0.161 | 0.529 | 1.86 | 0.274 | 0.48 | 0.441 | 1.02 | 1.1 | 1.03 | 1.7 | 0.529 | 1.1 | 1.36 | -0.911 | 0.492 | 0.186 | -1.74 (inactive)
CCOC(=O)C[C@H]1[C@H](OC(=O)c2cc3ccccc3oc2=O)[C@@H](NC(=O)c2ccc3ccccc3n2)c2cc(OCCCO)ccc2N1C(=O)Cc1ccc(OC)cc1 | 0.463 | 0.35 (inactive) | 0.127 | -0.0878 | 0.356 | 0.219 | -0.0863 | 1.22 | 0.368 | 1.05 | 0.357 | 1.18 | 0.277 | 0.953 | 1.06 | 0.509 | 0.57 | 1.06 | 0.275 | 0.798 (inactive)
COc1cc(C(O)C2C=CC3C(=O)N(C)C(=O)C3N2Nc2ccccc2)cc(OC)c1OC (stereo not given) | 0.785 | -0.014 (inactive) | 0.962 | 0.106 | 0.818 | 3.2 | 0.708 | 1.11 | -0.0836 | 1.01 | 2.78 | 1.23 | 1.05 | 1 | 0.568 | -0.397 | 0.29 | -0.714 | 1.14 | -1.36 (inactive)
